A selection: hits, their analogues and other compounds. The true share with any hit is near 8.6%.
LASV entry inh: qHTS for Inhibitors of binding or entry into cells for Lassa Virus. Lassa virus pseudotyped entry inhibition, cell-based qHTS. Potency, µM (top dose mostly 49.2 µM), actives largely listed as inhibitors. hit rate 4.1% among 18,000. AID 720533, 2013
MARV entry inh: qHTS for Inhibitors of binding or entry into cells for Marburg Virus; Marburg virus pseudotype entry/binding inhibition, cell-based; AID 720532, 2013; hit rate 6.5% among 18,000; Potency, µM (doses to about 49.2 µM), most hits filed as inhibitors
Of the large screens only hits and unclear results are named; the others gave an inactive call; ! = not confirmed by another sample. Calls follow the shape of the full dose curve; tested in HEK293 cells.

O=C1CC[C@@]2(O)[C@H]3Cc4ccc(O)c5c4[C@@]2(CCN3CC2CC2)[C@H]1O5	none
COc1ccc(O[C@H]2C=C[C@@H](c3ccccc3)O[C@H]2COC(=O)CCC(C)=NO[C@@H](C)c2cc(-c3c(C)cc(C)cc3C)no2)cc1	none
CN1CCC(=C2c3ccccc3Sc3ccccc32)CC1	LASV entry inh inconclusive, MARV entry inh 3.98µM
COC(=O)CC=C[C@@H](C)[C@@H](C=NOC[C@@H](O)COCc1ccco1)NS(=O)(=O)c1ccc(C)cc1	none
CC(C)c1ccc2c(N=Nc3ccc(S(N)(=O)=O)cc3)c(O)[nH]c2c1	MARV entry inh inconclusive
C=CC1CC2C=CCOP(=O)(O1)O2 (stereo not drawn)	MARV entry inh inconclusive
CC[C@@H](C)[C@H](N)C(=O)O	none
CCn1c(-c2nonc2N)nc2c(C#CC(C)(C)O)nc(OCCNC)cc21	MARV entry inh 12.5µM (no result: LASV entry inh)
C[C@H]1O[C@@H](O[C@H]2[C@@H](O)C[C@H](O[C@H]3[C@@H](O)C[C@H](O[C@H]4CC[C@]5(C)C6CC[C@]7(C)[C@@H](C8=CC(=O)OC8)CC[C@]7(O)C6CC[C@@H]5C4)O[C@@H]3C)O[C@@H]2C)C[C@H](O)[C@@H]1O (stereo partly drawn)	LASV entry inh 0.0025µM, MARV entry inh inconclusive
C=CCNC(=O)[C@H]1C=C(OC)C(=O)C[C@H](c2ccccc2)[C@H]1C	none
COC[C@@H](O)[C@H]1OCc2ccccc2[C@@H]1C=Cc1ccccc1	none
COC(=O)C1=C(C(=O)OC)[C@@H]2N(Cc3ccccc3)c3ccccc3[C@@]23CCC(=O)N(CC2CC2)C3=N1	MARV entry inh inconclusive
Cc1cc(C)c2c(CN(C)Cc3ccccc3)cc(=O)oc2c1	LASV entry inh inconclusive, MARV entry inh 2.23µM
O=C(O)c1cc(O)c(O)c(O)c1	LASV entry inh 11.2µM, MARV entry inh 3.16µM
O=c1c2ccccc2oc2cc(O)c(C3COCC(CO)C(O)C(O)C3O)c(O)c12 (stereo not drawn)	MARV entry inh 14.1µM
COc1ccc2c(c1)N(C[C@H](C)CN(C)C)c1ccccc1S2	MARV entry inh inconclusive
CC(C)n1cnc2c(C(=O)N[C@H]3CN4CCC3CC4)cc(Cl)cc21	LASV entry inh 35.5µM!, MARV entry inh 7.08µM
C[C@@H](CN(C)C)CN1c2ccccc2Sc2ccccc21	LASV entry inh inconclusive, MARV entry inh 11µM
COCCN1C(=O)CC[C@@]23C1=NC(C(=O)OC)=C(C(=O)OC)[C@@H]2N(CC=C(C)C)c1ccccc13	none
COc1cc2ncn(-c3cc(OCCc4ccccc4)c(C(N)=O)s3)c2cc1OC	LASV entry inh 7.9µM, MARV entry inh inconclusive
C[C@@H]1CC[C@H]2[C@@H](C)C(=O)O[C@@H]3O[C@@]4(C)CC[C@@H]1[C@]32OO4	LASV entry inh 2.2µM, MARV entry inh 1.8µM
CN(Cc1ccccc1)Cc1ccccc1	none
CC(=O)O[C@H]1C[C@@H]2CC[C@@H]3[C@H](CC[C@@]4(C)[C@H]3C[C@H]([N+]3(C)CCCCC3)[C@@H]4OC(C)=O)[C@@]2(C)C[C@@H]1N1CCCCC1	none
CCOC(=O)CN1C(=O)[C@]2(OCCC=C[C@@H]2C)c2cc(OC)ccc21	none
COC1[C@@H](O[C@@H]2O[C@H](C)[C@@H](O[C@H]3C[C@@](C)(O)[C@H](OC(=O)CC(C)C)[C@H](C)O3)[C@H](N(C)C)[C@H]2O)[C@@H](CC=O)C[C@@H](C)[C@@H](O)/C=C/C=C/C[C@@H](C)OC(=O)C[C@H]1OC(C)=O (stereo partly drawn)	none
Oc1ccc2c3c1O[C@H]1[C@@H](O)CC[C@@]4(O)[C@@H](C2)N(CC2CCC2)CC[C@]314	MARV entry inh inconclusive
COc1ccc(O[C@H]2C=C[C@@H](c3ccccc3)O[C@H]2CON=C2[C@H]3CCn4c(=O)n(-c5ccccc5)c(=O)n4[C@@H]3[C@H](O)[C@@H]3O[C@H]23)cc1	none
CN(C(=O)COc1nc2ccccc2s1)c1ccccc1	none
Cc1c(C(=O)NCC2(N3CCOCC3)CCCC2)cnn1-c1nccc(-c2ccccc2F)n1	MARV entry inh inconclusive
CN(C)CCCn1c(-c2nonc2N)nc2cnccc21	MARV entry inh inconclusive
CN1CCN(c2ccc(Nc3c4ccccc4nc4ccccc34)cc2)CC1	LASV entry inh inconclusive, MARV entry inh 2µM
COc1ccc([C@]23Cc4cc(OC)c(OC)cc4[C@H](O2)c2c(cc(C)n(Cc4ccccc4)c2=O)O3)cc1	none
CC[C@@H]1CN2CCc3cc(OC)c(OC)cc3[C@H]2C[C@@H]1C[C@@H]1NCCc2cc(O)c(OC)cc21	LASV entry inh 0.35µM, MARV entry inh inconclusive
NC(=O)c1ccc([N+](=O)[O-])cc1Cl	none
C=C1C(=O)OC2CC1C(OC(C)=O)CC(C)=CCCC(C)=CCC[C@@]2(C)O (stereo partly drawn)	LASV entry inh 11.2µM, MARV entry inh 15.8µM
C[C@H]1CCCC=CC2C[C@H](O)C[C@@H]2[C@H](O)C=CC(=O)O1 (stereo partly drawn)	LASV entry inh inconclusive, MARV entry inh 35µM
COc1ccc(S(=O)(=O)N(CCO)c2ccccc2CN(C)C/C=C/c2ccc(Cl)cc2)cc1	LASV entry inh inconclusive, MARV entry inh 8.91µM

Screening results as filed in PubChem.
